Hits are enriched below; roughly 5.7% of the tested compounds scored in any of these assays.
TGFb SMAD3 inh: blocks TGF-b signaling; HepG2 CAGA-GFP TGF-b/SMAD3 reporter, GFP fluorescence, 18 h; TGF-beta stimulated, 500 pg/mL final; Potency, µM (series often up to 46.1 µM), inactives show at the top dose activity, negative = inhibition, usual class: inhibitors; actives 1.2% (n = 410,000); further: potency means the concentration at half of the fitted maximal effect; on the % scale 0 is the no-effect control and ±100 the full control effect; nearly all actives have a fitted effect of over 65% in size
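GFP signal (ex488/em500-530) from TGF-beta-stimulated HEPG2 CAGA-GFP cells, 500 pg/mL final, 18 h at 37 degrees C in DMEM plus 1% FBS, normalized to unstimulated and DMSO-stimulated controls.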
IL1B secr inh: inhibitors of inflammasome signaling (IL-1 beta secretion). actives 4.7% (n = 360,000). activity change, % at 57.5 µM. THP-1 LPS/ATP IL-1B secretion, AlphaLISA, 16 h; hits give low values. AID 743279; in the data active means activity change below about -50%; inconclusive means mostly about -30% to -49%; further: on the % scale 0 is the no-effect control and ±100 the full control effect
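Secreted IL-1B measured by AlphaLISA bead assay after 16 h compound exposure of THP-1 cells; compounds (final up to 57.5 uM) added 1 h before LPS (250 ng/mL) and ATP (1.25 mM) stimulation; lower signal means less secretion.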
ATXN viability: reduces viability in counter-screen for ATXN expression inhibitors. S2 cells (HEK-293 line with an ATXN2-luciferase reporter) viability, CellTiter-Fluor protease fluorescence, 24 h. Potency, µM (top dose mostly 56.7 µM), actives largely listed as cytotoxic. actives 0.49% (n = 400,000). AID 651635; further: potency means the concentration at half of the fitted maximal effect; nearly all actives have a fitted effect of over 40% in size
HepG2 tox: counter-screen for TGF-b inhibitors: cytotoxicity in HepG2 cells | HepG2 CAGA-GFP viability, ATP luminescence, 18 h | Potency, µM (titrated, usually from 46.1 µM), inactives show top-dose activity change, negative = cytotoxicity, usual class: cytotoxic | actives 0.76% (n = 410,000); further: potency means the concentration at half of the fitted maximal effect
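HepG2 CAGA-GFP cells (1000/well, DMEM with 1% FBS) received compound, then TGF-beta at 500 pg/mL final, and were incubated 18 hours at 37 degrees C. Viability was read by CellTiter-Glo luminescence. Media-only wells were set as complete cell-killing and DMSO as no toxicity.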
ATXN2 expr inh: reduces ATXN2 reporter expression in HEK-293 cells. HEK-293 ATXN2-luciferase reporter, luminescence, 24 h. Potency, µM (top dose mostly 57 µM), for the others: at the top dose activity change, negative = inhibition, most hits filed as inhibitors. actives 0.72% (n = 360,000); further: potency means the concentration at half of the fitted maximal effect; on the % scale 0 is the no-effect control and ±100 the full control effect; nearly all actives have a fitted effect of over 55% in size
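qHTS (up to 57 uM final) was run with 24 h compound exposure of reporter cells at 37 °C. Each well was multiplexed: SteadyGlo luminescence measured ATXN2-luciferase expression after a fluorogenic Gly-Phe-AFC viability readout (25 uM final).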
* = called active by the depositor; i = inactive; ? = inconclusive; nt = no result shown; ! = not active in a repeat; [ ] = another dose, or the depositor's remark. Unless noted, the call rests on the fitted dose curve; in most records, active means well fitted curve in the direction sought with a large enough effect; inconclusive means small, poorly fitted or top-dose-only effect, or another doubt; inactive means no such curve, though single readings can be large; an effect the other way counts as inactive or inconclusive.

SMILES	TGFb SMAD3 inh	IL1B secr inh	ATXN viability	HepG2 tox	ATXN2 expr inh
COC(=O)[C@@H]1CCCN1Cc1ccc2c(c1)CN(Cc1cccn1-c1ccc(Cl)cn1)CCO2	nt	nt	i	nt	nt
CCCc1cc(C(=O)Nc2ccc(C(=O)c3ccc(C)cc3)cc2)n(C)n1	?	-62.5*	i	-31.2%	?
CCN(CCO)c1ccc(-n2c(N)c(C(=O)OC)c3nc4ccccc4nc32)cc1	29.1%	-53.7*	i	10.3%	-2.1%
Cc1cc(Cl)ccc1NC(=O)CN1C(=O)COc2ccc(S(=O)(=O)Nc3ccccc3)cc21	14.1µM*	nt	?	-18.8%	-9.4%
O=C(N/N=C/c1cc([N+](=O)[O-])ccc1O)c1cccc(N2CCCC2=O)c1	4.2%	161.9	?	-16.1%	17.8µM*
O=S(=O)(Nc1nc2ccccc2nc1Nc1ccc(N2CCOCC2)cc1)c1cc(Cl)ccc1Cl	1.6%	31.8	i	0.3%	0.8%
Cc1ccc(SCc2nc(-c3ccc(C(=O)Nc4cc(C)ccc4C)cc3)oc2C)cc1	9.5%	nt	nt	-0.7%	nt
N#Cc1nc(-c2ccc(OCc3ccccc3Cl)cc2)oc1N1CCCCCC1	16.9%	nt	nt	7.4%	nt
Cc1ccc(-c2nc3ncccc3o2)cc1NC(=O)c1ccc([N+](=O)[O-])o1	-26.8%	-96.7*	?	-21.0%	-8.4%
CC(=O)NCC(=O)NCC1Cc2cc(C)cc(-c3ccccn3)c2O1 (centres undefined)	nt	nt	i	nt	nt
COC(=O)C(Nc1ccccc1Cl)(c1cc(C)c(O)c(C)c1)C(F)(F)F (centres undefined)	10µM*	4.8	i	15.8µM*	?
O=C(Cc1ccccc1)NCC(=O)N/N=C/c1ccc([N+](=O)[O-])s1	?	?	?	15.8µM*	?
COc1ccc(NC(=O)CN2C(=O)CSc3ccc(S(=O)(=O)N4CCCC4)cc32)cc1OC	8.6%	-17.1	i	-0.1%	13.8%
COc1cc(CNC(C)(C)CO)cc(Br)c1OCc1ccc(Cl)cc1Cl	?	?	i	-105.9%	-25.5%
CCc1ccc(OCC(=O)NC(NC(=S)Nc2ccc(Cl)cc2)C(Cl)(Cl)Cl)cc1 (centres undefined)	7.08µM*	-20.2	nt	8.91µM*	?
O=[N+]([O-])c1ccc(C=Nc2cccc3ccccc23)s1	15.8µM*	-96.9*	?	25.1µM*	-9.7%
CCOC(=O)C1CCN(C(=O)C2(NC(=O)Nc3ccc(F)cc3F)CCCCC2)CC1	?	-127.8*	i	2.7%	-15.5%
CCN(CC)CCn1c(-c2ccccc2)csc1=Nc1ccccc1	12.6µM*	nt	nt	-28.3%	?
c1ccc(Nc2nc(N3CCCC3)nc(N3CCOCC3)n2)cc1	-7.8%	nt	i	-3.9%	-16.3%
Cc1ccc(CN(Cc2cc3cccc(C)c3[nH]c2=O)C(=S)NCCCN(C)C)cc1	7.4%	-77.5*	i	-6.7%	-12.2%
COc1ccccc1CN(C)C(=O)C(c1ccccc1)c1ccccc1	0.0%	-82.2*	i	-7.6%	-24.3%
CCCCCCN1C[C@@H](n2cc(C3CC3)nn2)[C@H](O)C[C@@H]1c1ccc(C)cc1	?	-21.1	20µM*	-118.8%	?
O=C(N/C(=C\c1ccc(-c2ccccc2)o1)C(=O)N1CCOCC1)c1ccccc1	-17.2%	-62.6*	?	-30.1%	-13.9%[11.3 µM]
Cc1ccn2c(Nc3ccccc3C)c(-c3cccnc3)nc2c1	-8.5%	-13.9	?	-46.8%	-13.1%
CCN(CC)CCNc1cccc2sc3ccccc3c(=O)c12	1.7%	0.0	i	-26.5%	nt
SMILES	TGFb SMAD3 inh	IL1B secr inh	ATXN viability	HepG2 tox	ATXN2 expr inh
CCCCCCSc1cccc(-c2nc3ccc(C)cn3c2NCc2ccccc2)c1	?	-60.5*	?	-49.4%	0.0%
c1ccc(N2CCN(c3nc4cc5c(cc4s3)OCCO5)CC2)cc1	0.0%	-6.7	i	5.1%	14.4%
Cc1ccccc1NC(=O)c1c(NC(=O)C(F)(F)F)sc2c1CCCCC2	1.41µM*	nt	nt	-38.0%	nt
Cc1ccc2cccc(OC(=O)/C=C\c3ccccc3)c2n1	?	39.7	?	-64.0%	-15.6%
COC(=O)c1c(NC(=O)c2ccc(S(=O)(=O)N3CCOCC3)cc2)sc2c1CCN(C)C2	-0.9%	-74.6*	i	-26.4%	-24.1%
O=C(N/N=C/c1ccc([N+](=O)[O-])o1)C1CCCC1	?	36.3	i	-71.7%	-32.4%
CCN(CC)C(=O)[C@H]1CC(CC(=O)NC/C=C(\C)CCC=C(C)C)C(=O)N2CCc3c([nH]c4ccc(OC)cc34)[C@]12C (some centres undefined)	11.2µM*	-77.8*	25.1µM*	-94.5%	?
CCC(C)(C)OC(=O)N[C@@H](Cc1c[nH]c2ccccc12)C(=O)N[C@@H](CCSC)C(=O)N[C@@H](CC(=O)O)C(=O)N[C@@H](Cc1ccccc1)C(N)=O	nt	nt	i	nt	nt
Cc1c(N2C(=O)/C(=C/c3cccc4ccccc34)SC2=S)c(=O)n(-c2ccccc2)n1C	1.0%	-79.9*	i	-8.9%	-3.0%
COc1ccc2c(c1)-c1nc(-n3ncc(C(=O)N(C)C(C)c4ccon4)c3C3CC3)ncc1CC2 (centres undefined)	nt	nt	i	nt	nt
COc1ccc(-c2onc(C)c2C)cc1S(=O)(=O)N1c2ccccc2CC1C (centres undefined)	?	nt	nt	-22.6%	nt
CC(=O)c1ccc2c(c1)Nc1ccccc1S2	0.4%	-15.3	i	-0.9%	-6.9%
CC[C@H]1OC(=O)[C@H](C)[C@@H](O[C@H]2C[C@@](C)(OC)[C@@H](O)[C@H](C)O2)[C@H](C)[C@@H](O[C@@H]2O[C@H](C)C[C@H](N(C)C)[C@H]2O)[C@](C)(O)C[C@H](C)C(=NOCOCCOC)[C@H](C)[C@@H](O)[C@]1(C)O	nt	nt	i	nt	-10.3%
CCC(C(=O)NC1CCCCC1)n1c(SCc2cccc(C)c2)nc2ccncc21 (centres undefined)	12.6µM*	-21.4	?	-35.4%	1.6%
COCc1ccc(CN2CCC(C(=O)Nc3cccc(-c4cscn4)c3)CC2)o1	-9.6%	-72.9*	i	-10.7%	4.1%
O=S1(=O)CCOC[C@H](CC2CCCCC2)N1Cc1ccccc1Br	12.6µM*	-10.5	i	7.08µM*!	-20.0%
CCn1c(SCC(=O)Nc2nc(-c3ccc(C)cc3)cs2)nnc1-c1ccccc1	?	-55.2*	i	-17.3%	-11.8%
CCOC(=O)C(=Cc1ccc(-n2ccnc2)cc1)C(=O)OCC	?	-93.2*	nt	-81.8%	?
COc1cc2c(cc1OC)C(=O)N1[C@H]3c4cc(C)ccc4OC[C@@H]3[C@H](c3ccccc3)[C@]1(C)C(=O)N2	-5.2%	-50.5*	i	1.8%	-12.0%
Cc1cc(C)c(NC(=O)CCn2c(=O)c3cccn3c3cccnc32)c(C)c1	-2.4%	nt	nt	-3.0%	nt
CCN1/C(=C/c2ccc3cc(C)ccc3[n+]2CC)Sc2cc(C)ccc21	120.3%	-106.7*	nt	-77.2%	?
CCCc1cc(C(=O)Nc2cccc3ccccc23)n(C)n1	3.8%	12.0	i	0.3%	-21.8%
Oc1ccccc1/C=N/NC(=S)NC1CC2CC1C1C=CCC21 (centres undefined)	?	?	?	17.8µM*	-13.4%
CN1C(=O)c2ccccc2Sc2ccc(NC(=O)N3CCN(c4ccc(F)cc4)CC3)cc21	?	nt	nt	-13.1%	nt
Cc1c(C(=O)N2CCCC2)sc2ncnc(NCCCN3CCOCC3)c12	nt	nt	i	nt	nt
